Consider twelve compounds from PubChem BioAssay.

In assay [1] the test system is Human papillomavirus type 1a protein E7 (residues 44-93). Briefly: small molecules binding HPV E7 44-93 – biochemical, small-molecule microarray, residues 44-93, 635 nm fluorescence, primary screen (AID 1108).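 Further: E7 fragment applied at 1 µg/mL in TBST for 1 h at 4 C; score combines spot fluorescence with its signal to noise ratio.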 Conditions: fluorescence 635 nm, higher = more signal.
Assay [2] in a line: hepatitis C replication reporter changes, two-sided – Huh7 cells, luciferase reporter, HCV replication inhibitor project, primary screen (AID 1109).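 Further: huh7 hepatoma cells harbouring a luciferase neomycin HCV replicon reporter; luciferase luminescence as measure of HCV replicon replication; test concentration not given here.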 Conditions: Huh7 HCV replicon luciferase reporter, 48 h; higher = more signal.
Assay [3] deals with Left-right determination factor 2 (Homo sapiens) (UniProt O00292). In words: small molecules binding LEFTY2 protein – biochemical, small-molecule microarray, 635 nm fluorescence scan, primary screen (AID 1110). Conditions: higher = more signal.
Assay [4] has as its target Calmodulin-1 (Homo sapiens) (UniProt P0DP23). In words: small molecules binding calmodulin-1 with EGTA – biochemical, small-molecule microarray, Cy5-labelled CALM1, profiling panel (AID 1111).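 Further: labelled calmodulin applied in Tris saline Tween buffer holding calcium plus EGTA and DTT.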 As to conditions: Cy5-CALM1 binding fluorescence, higher = more signal.
For assay [5] the target is unchanged. Briefly: small molecules binding Ca-loaded calmodulin-1 – biochemical, small-molecule microarray, Cy5-labelled CALM1, plus calcium, artefact control for SMM control-protein annotation, profiling panel (AID 1112).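 Further: score merges spot fluorescence with signal to noise from triplicate slides.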 Conditions: Cy5-CALM1 binding fluorescence, higher = more signal.
Assay [6] can be described thus: probe aWnt5a binding to arrayed compounds – biochemical, biotinylated probe, 635/667 nm fluorescence, primary screen (AID 1113).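 Further: score merges 667 nm fluorescence intensity with signal-to-noise per printed feature.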 Conditions: small-molecule microarray, higher = more signal.
Assay [7] can be described thus: probe aShh binding to arrayed compounds – biochemical, biotinylated probe, 635/667 nm fluorescence, primary screen (AID 1114).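 Further: probe is biotin-labelled aShh protein from a stem cell growth factor screen; measures binding of labelled protein to compounds printed on the slide; score merges feature fluorescence at 667 nm with signal-to-noise.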 As to conditions: small-molecule microarray, higher = more signal.
Assay [8] can be described thus: probe aNog binding to arrayed compounds – biochemical, biotinylated probe, 635/667 nm fluorescence, primary screen (AID 1115).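 Further: probe is biotinylated aNog protein used at 0.15 µg/mL for 1 h at 4 C; z-score combines 667 nm fluorescence of each spot with its signal to noise.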 As to conditions: small-molecule microarray, higher = more signal.
For assay [9], the target named is Torsin-1A-interacting protein 1 (Homo sapiens) (UniProt Q5JTV8). In words: compound microarray binding of lysate hLAP1 – cell lysate, small-molecule microarray, COS7 lysate, 635/667 nm fluorescence, primary screen (AID 1116). Conditions: 635 nm fluorescence, higher = more signal.
For assay [10], the target named is Alpha-bungarotoxin (Bungarus multicinctus) (UniProt P60615). In words: compounds binding labelled alpha-BTX control protein – biochemical, small-molecule microarray, Alexa647 label, 635/667 nm fluorescence, artefact control for SMM control protein annotation, profiling panel (AID 1117). As to conditions: alpha-BTX-A647 binding fluorescence, higher = more signal.
Chain of Alpha-bungarotoxin (Bungarus multicinctus) (P60615 whole entry, looked up): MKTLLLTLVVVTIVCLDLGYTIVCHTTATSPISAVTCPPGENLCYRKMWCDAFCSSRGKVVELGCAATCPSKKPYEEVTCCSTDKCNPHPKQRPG

Chain of Left-right determination factor 2 (Homo sapiens) (O00292 whole entry, looked up): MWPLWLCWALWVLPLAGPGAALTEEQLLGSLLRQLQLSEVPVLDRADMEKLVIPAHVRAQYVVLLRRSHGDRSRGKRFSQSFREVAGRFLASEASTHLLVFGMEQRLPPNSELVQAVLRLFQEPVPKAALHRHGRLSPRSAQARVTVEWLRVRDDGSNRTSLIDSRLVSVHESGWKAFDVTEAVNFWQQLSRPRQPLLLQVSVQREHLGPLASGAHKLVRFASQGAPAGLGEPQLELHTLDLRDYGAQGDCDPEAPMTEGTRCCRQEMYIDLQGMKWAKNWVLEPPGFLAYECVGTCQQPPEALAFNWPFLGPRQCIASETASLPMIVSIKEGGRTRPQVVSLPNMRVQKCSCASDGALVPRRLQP
Chain of Torsin-1A-interacting protein 1 (Homo sapiens) (Q5JTV8 whole entry, looked up): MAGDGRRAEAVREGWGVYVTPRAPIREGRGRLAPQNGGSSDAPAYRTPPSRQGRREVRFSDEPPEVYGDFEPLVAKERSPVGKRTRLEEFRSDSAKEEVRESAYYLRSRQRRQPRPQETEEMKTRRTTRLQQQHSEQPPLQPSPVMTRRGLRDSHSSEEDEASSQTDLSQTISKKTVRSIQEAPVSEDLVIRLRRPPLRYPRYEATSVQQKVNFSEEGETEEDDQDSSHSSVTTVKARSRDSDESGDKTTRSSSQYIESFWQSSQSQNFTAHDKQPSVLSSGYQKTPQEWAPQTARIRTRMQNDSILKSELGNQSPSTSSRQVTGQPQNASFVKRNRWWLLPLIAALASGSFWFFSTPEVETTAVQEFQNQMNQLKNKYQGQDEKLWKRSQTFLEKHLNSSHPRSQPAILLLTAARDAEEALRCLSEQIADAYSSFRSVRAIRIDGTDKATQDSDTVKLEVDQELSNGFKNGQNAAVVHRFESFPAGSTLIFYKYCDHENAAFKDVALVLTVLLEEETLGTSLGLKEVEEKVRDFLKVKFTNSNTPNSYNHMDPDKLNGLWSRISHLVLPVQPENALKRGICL

Consider `COC(=O)CC=C[C@@H](C)[C@@H](C=NO[C@@H](C)c1cc(-c2c(C)cc(C)cc2C)no1)NS(=O)(=O)c1ccc(C)cc1`, for which the composite z-score in assay [1] is -0.707; in assay [3], -1.36; in assay [4] it was -0.3; in assay [5], 0.573; in assay [6] it was -0.202; in assay [7], -0.138. Besides, the composite z-score is 0.0011 in assay [8], -0.436 in assay [9] and -0.744 in assay [10]. For the same compound, the z-score in [2] is -1.6.
For the compound `CCOC(=O)CCN1C(=O)[C@H]2[C@H]3[C@H](O)[C@H](O)CC(=NOCC(C)C)[C@H]3CC[C@H]2C1=O`, the composite z-score in assay [1] is -0.245; in assay [3], 0.0607; in assay [4], -0.271; in assay [5] it was -0.26; in [6] it was -0.0346; in assay [7] it was -0.209. Further, the composite z-score was 0.0669 in assay [8], 0.326 in assay [9] and 0.797 in [10]. This compound yielded a z-score in assay [2] of 0.453.
For `COC(=O)CC=C[C@@H](C)[C@@H](C=NOCC[C@@H]1C=C[C@H](OC(C)=O)[C@@H](COC(C)=O)O1)NS(=O)(=O)c1ccc(C)cc1`, the composite z-score in assay [1] is -0.0642; in assay [3], 0.851; in [4] it was -0.879; in [5], -1.47; in assay [6], -0.0519; in [7] it was 0.0141. Moreover, the composite z-score is -0.429 in assay [8], 0.164 in assay [9] and -0.0729 in assay [10]. Further, in [2], the z-score is -1.45.
Consider `CC(C)(C)N1C(=O)[C@H]2[C@H]3[C@H](O)[C@H](O)CC(=O)[C@@H]3CC[C@H]2C1=O`, for which the composite z-score is 0.3 in [1]; 0.709 in [3]; -0.339 in assay [4]; -0.518 in assay [5]; -0.0125 in assay [6]; 0.0121 in assay [7]. Moreover, the composite z-score was -0.108 in assay [8], 0.804 in assay [9] and 0.106 in assay [10]. The z-score in assay [2] was 0.6.
Consider `CC1O[C@H]2C3=C(C(=O)[C@@H]4O[C@@H]4[C@H]3O)[C@@H]1C1[C@@H](C)OC=C3[C@H](O)C4O[C@@H]4C(=NOCc4ccccc4)[C@]312` (stereo not given in full), for which the composite z-score in [1] is -0.768; in assay [3] it was 0.18; in [4] it was -0.472; in assay [5], -0.177; in assay [6], -0.0519; in assay [7], 0.225. The results for the composite z-score in assay [8], in [9] and in assay [10] were -0.347, -0.192 and -0.725, respectively. The compound also had a z-score in assay [2] of -3.71.
For the compound `COC(=O)CC=C[C@@H](C)[C@@H](C=NO[C@@H](C)c1cn([C@H](CO)Cc2ccccc2)nn1)NS(=O)(=O)c1ccc(C)cc1`, the composite z-score in assay [1] is -0.0476; in assay [3], 0.739; in assay [4], -0.598; in [5] it was -0.531; in assay [6], 0.0077; in [7], -0.0977. Also, the composite z-score in [8] is 0.143; in assay [9], 0.258; in assay [10], -0.331. Further, the z-score in assay [2] was -0.858.
In the case of `COc1ccc(COC(=O)NN=C2C[C@@H](O)[C@@H](O)[C@@H]3[C@@H]4C(=O)N(c5ccc(F)cc5F)C(=O)[C@@H]4CC[C@H]23)cc1`, the composite z-score in assay [1] was -0.246; in assay [3], -0.551; in [4] it was -0.252; in assay [5] it was -0.318; in assay [6], -0.169; in assay [7], -0.0769. The composite z-score was -0.273 in [8], -0.724 in assay [9] and 0.616 in [10]. For the same compound, the z-score in assay [2] was -0.107.
For `Cc1ccc(S(=O)(=O)N[C@@H]2COC(=O)[C@@H](C)COC(=O)CC=C[C@H]2C)cc1`, the composite z-score in assay [1] is -0.534; in assay [3], 0.449; in assay [4], -0.0682; in [5], -0.523; in assay [6], -0.0222; in assay [7], -0.157. The composite z-score was -0.0489 in assay [8], 0.216 in assay [9] and 0.293 in assay [10]. The compound also had a z-score in [2] of 0.264.
Regarding `O=C1[C@H]2[C@H]3[C@H](O)[C@H](O)CC(=NOC[C@@H](O)COCc4ccco4)[C@H]3CC[C@H]2C(=O)N1c1ccc(F)cc1F`, the composite z-score in [1] is -3.61; in assay [3], 0.0845; in assay [4], -1.3; in [5] it was -1.07; in assay [6] it was -0.282; in assay [7], -0.504. Moreover, the composite z-score was 1.39 in assay [8], 0.346 in [9] and -0.59 in assay [10]. The compound further showed a z-score in [2] of -0.988.
Take `O=C(C=Cc1ccc2c(c1)OCO2)c1ccc(F)cc1`: the composite z-score was -0.9 in assay [1]; 0.976 in [3]; -0.481 in [4]; -1.41 in assay [5]; -0.0455 in [6]; 0.297 in assay [7]. Further, the composite z-score in assay [8] is -0.126; in assay [9] it was 0.569; in assay [10] it was 0.444. The z-score in assay [2] was found to be 2.84.
Regarding `COc1ccc(COC(=O)NN=C2C[C@@H](O)[C@@H](O)[C@@H]3[C@@H]4C(=O)N(Cc5ccccc5)C(=O)[C@@H]4CC[C@H]23)cc1`, the composite z-score in assay [1] was 1.36; in [3] it was -0.475; in assay [4] it was 0.0114; in assay [5], -0.435; in assay [6] it was -0.0758; in assay [7], -0.206. Besides, the composite z-score in assay [8] was 0.194; in [9], 0.589; in assay [10], 0.469. This compound also registered a z-score in assay [2] of -0.632.
Turning to `C=CC[C@@H]1C=C[C@H](ON=C(C)CCN2CCc3nc(-c4ccccc4)c(-c4ccccc4)cc3C2)[C@@H](CO)O1`, the composite z-score is 1.36 in [1]; 0.407 in assay [3]; 0.636 in assay [4]; -0.252 in assay [5]; -0.0735 in [6]; -0.0626 in [7]. Further, the composite z-score was -0.303 in assay [8], 0.782 in assay [9] and 0.729 in [10]. Moreover, the z-score in assay [2] is -1.81.
